The campaign covered roughly 1,000 compounds. About 260 (26%) were called active. The list is a sample of the results. A number with no mark means an inactive call. No stated cut-off is given here; in the data, active means inhibition above about 21%; inactive means the rest.
Molecular target: E3 ubiquitin-protein ligase UHRF1 (Homo sapiens) (UniProt Q96T88)
Assay: UHRF1 methylated DNA binding inhibitors, counter-screen for MBD2 inhibitor project, biochemical, TR-FRET, human UHRF1 (AID 720530);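 further: UHRF1 SRA domain binding a labeled hemimethylated CpG hairpin DNA; 0% = vehicle only and 100% = reference inhibitor with vehicle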
Conditions: UHRF1 binding to methylated oligonucleotide, at 4.4 µM, active compounds read high

Sequence of E3 ubiquitin-protein ligase UHRF1 (Homo sapiens) (Q96T88 whole entry, looked up, the tested form may be a part): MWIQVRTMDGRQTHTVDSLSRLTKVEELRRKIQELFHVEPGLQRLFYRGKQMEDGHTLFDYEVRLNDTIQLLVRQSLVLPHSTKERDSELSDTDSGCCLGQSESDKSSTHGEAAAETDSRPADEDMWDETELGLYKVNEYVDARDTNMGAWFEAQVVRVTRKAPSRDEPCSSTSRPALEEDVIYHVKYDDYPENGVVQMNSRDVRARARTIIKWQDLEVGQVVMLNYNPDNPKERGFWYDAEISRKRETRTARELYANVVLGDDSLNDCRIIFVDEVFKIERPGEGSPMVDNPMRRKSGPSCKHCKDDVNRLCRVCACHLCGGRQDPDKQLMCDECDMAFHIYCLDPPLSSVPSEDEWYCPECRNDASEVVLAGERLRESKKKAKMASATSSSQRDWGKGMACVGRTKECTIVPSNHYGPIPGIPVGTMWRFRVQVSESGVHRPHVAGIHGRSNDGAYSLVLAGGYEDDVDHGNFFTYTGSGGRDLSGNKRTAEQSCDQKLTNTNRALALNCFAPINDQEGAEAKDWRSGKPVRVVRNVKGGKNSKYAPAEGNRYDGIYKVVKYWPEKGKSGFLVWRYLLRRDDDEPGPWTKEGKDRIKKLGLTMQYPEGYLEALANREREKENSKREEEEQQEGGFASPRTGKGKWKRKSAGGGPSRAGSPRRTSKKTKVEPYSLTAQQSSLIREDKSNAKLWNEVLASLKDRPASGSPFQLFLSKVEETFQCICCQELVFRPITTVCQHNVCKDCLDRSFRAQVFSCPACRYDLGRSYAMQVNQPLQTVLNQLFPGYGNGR

SMILES | inhibition
COc1ccc2[nH]c3c(C)c4cc[n+](C)cc4c(C)c3c2c1 | 94.4% (active)
CCOc1ccc(NC(=O)c2cc(C)nc3ccccc23)cc1 | 3.69%
COc1ccc(-n2cc(-c3ccccc3)c3c(=S)nc[nH]c32)cc1 | -1.36%
COC(=O)c1ccc2nc(C3CCCCC3)c(Cc3cccc(F)c3)n2c1 | 5.68%
CCOc1ccc(N(CC(=O)NCCOc2ccccc2OC)S(=O)(=O)c2ccccc2)cc1 | 11%
C=CCN1C(=O)c2ccc(C(=O)N3CCC(C(=O)OCC)CC3)cc2C1=O | 4.16%
C=CCn1c(=S)[nH]c2scc(-c3ccco3)c2c1=O | 47.7% (active)
COc1ccc(CNC(=O)c2c[nH]c3c(OC)cc(OC)cc3c2=O)cc1 | 5.78%
C=CC1=C(C(=O)O)N2C(=O)[C@@H](NC(=O)/C(=N\OCC(=O)O)c3csc(N)n3)[C@H]2SC1 | 106% (active)
C=C1c2c(Cl)ccc(O)c2C(O)=C2C(=O)[C@]3(O)C(O)=C(C(N)=O)C(=O)[C@@H](N(C)C)[C@@H]3[C@@H](O)C12 (stereo partly specified) | 19.2%
CC(C)c1nc(CNC(=O)CC2C(=O)NCCN2Cc2cccc(F)c2F)cs1 (stereo unspecified) | 9.89%
COC(=O)c1cccc(NC(=O)c2cccc(N3C(=O)CCC3=O)c2)c1 | 6.97%
COC(=O)c1ccc2nc(-c3cccc(Br)c3)c(Cc3ccc(OC)cc3C)n2c1 | 12.2%
Cc1ccc(Cc2cnc(N)s2)o1 | 7.64%
CO/N=C(/CS(=O)(=O)c1ccc(Br)cc1)c1ccc(OC)cc1 | 5.83%
Cc1cccc(CN2CCN(C3CN(Cc4cn(Cc5cc(C)cc(C)c5)nn4)S(=O)(=O)C3)CC2)c1 (stereo unspecified) | 9.39%

SMILES | inhibition
CCOC(=O)c1sc(NC(=O)CCN2CCOCC2)c(C(=O)OCC)c1C | -14.4%
CCOC(=O)c1ccc(-n2c(CCC(=O)O)ccc2-c2ccccc2)cc1 | 7.24%
CCOC(=O)C1C(=O)OC2(CCCC2)C1C(=O)OCC (stereo unspecified) | 1.98%
Cc1ccc(C)c(NC(=O)c2ccc(OC(=O)c3ccco3)cc2)c1 | 8.96%
CN(C)[C@@H]1C(=O)C(C(N)=O)=C(O)[C@@]2(O)C(=O)C3=C(O)c4c(O)ccc(Cl)c4[C@@H](O)[C@H]3C[C@@H]12 | 12.2%
O=c1ccc2c(-c3ccccc3S(=O)(=O)O)c3ccc(O)c(O)c3oc-2c1O | 73.8% (active)
CN(C)CCNC(=O)c1ccc(Cl)c2cc3ccccc3nc12 | 39.7% (active)
COC(=O)c1ccc(CSc2nncn2N)cc1 | 9.29%
CCOc1cc(-c2noc(CCCC(=O)NC3CCCCC3)n2)ccc1OC | 4.27%
CCOc1cc(N2CCOCC2)c(OCC)cc1NC(=O)c1cc(C)nc2ccccc12 | 7.08%
CCOc1ccc(-n2c(SCC(=O)Nc3ccc(OC)cc3)nc3sc4c(c3c2=O)CCN(C)C4)cc1 | 6.75%
Brc1ccc(-c2n(-c3ccccn3)c3ccccc3[n+]2-c2ccccn2)cc1 | 22.7% (active)
COC(=O)[C@]12C[C@H](CC(=O)NCCC(C)C)C(=O)N(CCc3ccc(OC)c(OC)c3)C1=C[C@H](C(C)(C)C)O[C@@H]2C | 7.24%
COc1ccc2c(c1)c(=Cc1ccc(N(C)C)cc1)c1cc(-c3ccccc3)[n+](C)n12 | 83.9% (active)
Cc1ccc(-c2ccnc3nc(Sc4ncc(C(F)(F)F)cc4Cl)nn23)cc1 | 8.79%

Source: PubChem BioAssay AID720530 (The Scripps Research Institute Molecular Screening Center, 2013)
